Source: PubChem BioAssay (NCI)
About 83,000 compounds went through this panel and 20% of them were active in at least one assay; those are over-represented in the sample as a whole.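 For each line, cells grew in 96-well plates with the test compound present at a single concentration for 48 hours.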 Values without a mark were called inactive. Active and inactive are the calls of the source. Rule for the calls: active = growth percent below 10; inactive = the rest.

Legend:
Experiment in all cases: NCI-60 one-dose screen, 48 h (100 = growth as untreated, 0 = no growth, -100 = all killed)
NCI-H226 lung = conditions: 10 µM unless noted
MALME-3M melanoma = conditions: 10 µM unless noted
RXF 393 renal = conditions: 10 µM unless noted
SF-295 CNS = conditions: 10 µM unless noted
UACC-257 melanoma = conditions: 10 µM unless noted
PC-3 prostate = conditions: 10 µM unless noted
SK-MEL-5 melanoma = conditions: 10 µM unless noted
LOX IMVI melanoma = conditions: 10 µM unless noted
CAKI-1 renal = conditions: 10 µM unless noted
CCRF-CEM leukemia = conditions: 10 µM unless noted
MOLT-4 leukemia = conditions: 10 µM
RPMI-8226 leukemia = conditions: 10 µM unless noted
OVCAR-8 ovarian = conditions: 10 µM unless noted
OVCAR-3 ovarian = conditions: 10 µM unless noted
HS 578T breast = conditions: 10 µM unless noted
BT-549 breast = conditions: 10 µM
HCT-116 colon = conditions: 10 µM unless noted
HCC-2998 colon = conditions: 10 µM unless noted
M14 melanoma = conditions: 10 µM unless noted
A498 renal = conditions: 10 µM unless noted

SMILES	growth (NCI-H226 lung)	growth (MALME-3M melanoma)	growth (RXF 393 renal) [%]	growth (SF-295 CNS)	growth (UACC-257 melanoma) [%]	growth (PC-3 prostate)	growth (SK-MEL-5 melanoma)	growth (LOX IMVI melanoma)	growth (CAKI-1 renal) [%]	growth (CCRF-CEM leukemia)	growth (MOLT-4 leukemia)	growth (RPMI-8226 leukemia)	growth (OVCAR-8 ovarian)	growth (OVCAR-3 ovarian)	growth (HS 578T breast)	growth (BT-549 breast)	growth (HCT-116 colon)	growth (HCC-2998 colon)	growth (M14 melanoma)	growth (A498 renal)
NS(=O)(=O)c1nc[nH]c1[N+](=O)[O-]	99.4%	102%	116	108%	119	86.5%	101%	101%	97.7	106%	102%	101%	105%	115%	112%	96.7%	104%	100%	–	–
CC1=C(SCCC(=O)OCC(=O)NCCC[Te]c2ccccc2)C(=O)c2ccccc2C1=O	-4.17% (active)	-7.94% (active)	25	-35.6% (active)	55.1	-9.1% (active)	-61.4% (active)	-12.6% (active)	27.4	2.25% (active)	0.655% (active)	-8.41% (active)	5.76% (active)	-25.6% (active)	-16.9% (active)	-6.68% (active)	-12.9% (active)	10.1%	-52.4% (active)	-11.8% (active)
O=C1NC(=O)C(O)(C2(O)C(=O)NC(=O)NC2=O)C(=O)N1	99.5%	57.9%	–	133%	–	89.2%	86.7%	91.9%	104	70.1%	85.2%	75.6%	109%	115%	99%	–	97%	-55.7% (active)	105%	89.1%
